Experimental findings from PubChem BioAssay AID1259416 (Broad Institute, 2018) are described below.

Structures are written as SMILES. “And” between values parts separate entries of the source, which are not always exact repeats. Identical values can stand only once. Out of some 69,000 compounds screened, about 2,600 (3.8%) were called active. No stated cut-off is given here; in the data, active means activity change below about -70% (passing the limit was not always enough); inconclusive means no clear call, values can overlap the other calls. The sample as a whole holds a higher share of actives than the screen did.

The assay in a line: T. gondii growth inhibition with IFN-gamma, primary screen, cell-based (AID 1259416).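 Further: host cells are HeLa cells infected with Toxoplasma gondii.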 Particulars: Toxoplasma gondii growth in IFN-gamma-treated host cells; stronger effect = lower value; concentration not given here.
Consider `CCCCCc1ccc(C#Cc2ccc(OC(F)F)cc2)cc1`, for which the activity change, negative = inhibition was 5.21% (inactive).
For `Cc1nc([C@@H]2C[C@H]3CCN(Cc4sccc4C)C[C@@H]3O2)no1`, the activity change, negative = inhibition is 95.8% (inactive).
In the case of `CN(C)C1CCN(C(=O)c2ccnn2-c2ccc3ccc(-c4ccccc4)cn23)CC1`, the activity change, negative = inhibition is -101% (active).
`Cc1cc(C)c(C#N)c(Sc2ccc(Cl)cc2)n1`: the activity change, negative = inhibition was -73.5% (active).
Then `COc1c(C)c2c(c(O)c1C/C=C(\C)CCC(=O)O)C(=O)OC2`, with -91.9% (active).
Consider `Cc1ccc(NC(=O)c2c(O)c3cccnc3n(-c3cccc(F)c3)c2=O)cc1F`, for which the activity change, negative = inhibition was 126% (inactive).
As to `O=C(Cn1ncc2c(N3CCN(c4ccccc4)CC3)ncnc21)Nc1ccc(Cl)cc1`, the activity change, negative = inhibition is -12.8% (inactive).
`CSc1nn2c(C)cc(C)nc2c1C#N`: the activity change, negative = inhibition was 44.4% (inactive).
As for `COC(=O)Nc1nc2ccc(C(=O)C3CC3)cc2[nH]1`, the activity change, negative = inhibition was -69.3% (inactive).
As for `Cc1ccc(C23CC4CC(CC(CN)(C4)C2)C3)cc1C`, the activity change, negative = inhibition was -89.5% (active).
Regarding `CN1C[C@@H]2C3(CCN(C(=O)Nc4ccccc4)CC3)CC[C@@]2(C(=O)N2CCCC2)C1`, the activity change, negative = inhibition is 6.69% (inactive).
Turning to `COc1ccc(-c2nc3c(s2)CN(S(=O)(=O)c2cccc(Cl)c2C)CC3)cc1`, the activity change, negative = inhibition was -94.8% (active).
For the molecule `COc1ccc(S(=O)(=O)CCNS(=O)(=O)N2CCCC(C)C2)cc1` (stereo not drawn), the activity change, negative = inhibition is 2.67% (inactive).
Take `Cc1ccsc1CNc1cccc(C(=O)N(C)Cc2snnc2C)c1`: the activity change, negative = inhibition is -4.49% (inactive).
Then `CCc1cccc(NC(=O)c2c(O)c3cccnc3n(-c3cccc(F)c3)c2=O)c1`, with -96.6% (active); and `CC[C@]1(O)CC2CN(CCc3c([nH]c4ccccc34)[C@@](C(=O)OC)(c3cc4c(cc3OC)N(C=O)[C@H]3[C@@](O)(C(=O)OC)[C@H](OC(C)=O)[C@]5(CC)C=CCN6CC[C@]43[C@@H]65)C2)C1` (stereo partly drawn), with -82.9% (active) and -87.1% (active).
Regarding `CC(C)c1cc(C(=O)NCCCc2nc3ccccc3n2C)n(C)n1`, the activity change, negative = inhibition is -0.0637% (inactive).
Take `CCC(NC(=O)CCNC(=O)c1ccccc1F)c1cccs1` (stereo not drawn): the activity change, negative = inhibition was 98.8% (inactive).
Turning to `Cc1cc(C)c2c(-n3cccc3)c(C(=O)c3ccc(Cl)cc3)sc2n1`, the activity change, negative = inhibition was -91.8% (active).
In the case of `O=C(Cn1ncc2c(N3CCCC3)ncnc21)NCc1ccccc1`, the activity change, negative = inhibition is 10.5% (inactive).
As for `C/C(=N/N1CCN(Cc2cccc3ccccc23)CC1)c1cccnc1`, the activity change, negative = inhibition was -96% (active).
`CN(C)C(=O)[C@@H]1CCS(=O)(=O)[C@H]2CN(C(=O)NCc3ccccc3)C[C@@H]12`: the activity change, negative = inhibition is 7.18% (inactive).
Take `CO[C@@H]1CN(C)C(=O)c2cc(NC(=O)NC3CCCCC3)ccc2OC[C@H](C)N(CC2CCOCC2)C[C@H]1C`: the activity change, negative = inhibition is -30.9% (inactive).
Consider `CC[C@H]1CN(C(=O)CCc2cnccn2)CC[C@@]1(C)O`, for which the activity change, negative = inhibition is -44.1% (inactive).
Take `CC(C)(C)CN1CC2CN(C(=O)Nc3ccccc3)CC21` (stereo not drawn): the activity change, negative = inhibition is -37.8% (inactive).
Then `CC(C)CN1CCC2(C=C(C(=O)N(C)C)c3ccccc32)CC1`, with -81.7% (active).
In the case of `COc1cc(OC)c(Nc2nc(-c3nnc(-c4ccccc4)o3)nc3ccccc23)cc1Cl`, the activity change, negative = inhibition was 268% (inactive).
As for `O=S(=O)(NCc1ccccc1)N1CCCC1c1ccccn1` (stereo not drawn), the activity change, negative = inhibition is -3.86% (inactive).
Take `COCCn1cc(-c2nc(C(=O)NCCc3cccnc3)c3ccccn23)nc1C`: the activity change, negative = inhibition was -8.4% (inactive).
On to `Cc1cc(CNC(=O)c2cccc(C3CCNC3)c2)ccc1F` (stereo not drawn), for which the activity change, negative = inhibition was -1.39% (inactive).
As to `O=C(Cc1ccc(F)cc1)N1CC[C@@H](O)[C@@H]1Cc1ccccc1`, the activity change, negative = inhibition is -30.4% (inactive).
With `O=C1CC(c2cccnc2)c2cnn(CC3CC3)c2N1` (stereo not drawn), the activity change, negative = inhibition is 6.49% (inactive).
Turning to `CCc1nc(CN2CCC3(CC2)C(=O)N(CCc2ccccc2)C(=O)N3C)c(C)[nH]1`, the activity change, negative = inhibition was -3.85% (inactive).
With `O=S(=O)(c1ccc(F)c(F)c1)N1CCC2(CC1)Nc1ccc(Cl)cc1-n1cccc12`, the activity change, negative = inhibition is 17.6% (inactive).
As to `O=C(O)CC1(CC(=O)Nc2ccc(N3CCCCC3)cc2)CCCCC1`, the activity change, negative = inhibition was 96.8% (inactive).
For the molecule `CC(C)CN1CC[C@H]2[C@H](CC1)S(=O)(=O)CCN2C(=O)c1ccccc1`, the activity change, negative = inhibition was 3.93% (inactive).
Take `COCC(=O)N1CCC(N(C)Cc2ccccc2)CC1C(=O)O` (stereo not drawn): the activity change, negative = inhibition is 3.74% (inactive).
Then `COCC1c2nnn(CC3CC3)c2CCN1C(=O)N(C)C` (stereo not drawn), with -2.44% (inactive); and `COCCN(Cc1cccs1)C(=O)c1ccncc1Cl`, with 3.28% (inactive).
Turning to `Cn1ccnc1-c1ccc(N2CCCC(OCc3cccnc3)C2)nn1` (stereo not drawn), the activity change, negative = inhibition was -19% (inactive).
In the case of `CN(C)C(=O)c1cccc(-c2ccccc2[C@@H]2[C@@H](CO)N(C(=O)C3CCCCC3)[C@H]2C#N)c1` it was -9.68% (inactive); in that of `CN(C)C(=O)CN1CC2CN(Cc3ccncc3)CCC2(c2ccccc2)C1` (stereo not drawn), -2.67% (inactive); in that of `CCCn1cc(C(=O)N(Cc2ccccn2)CC2CCCO2)c(C)n1` (stereo not drawn), -1.25% (inactive).
Turning to `CN(CCCc1ccccc1)C(=O)c1cc(CN2CCC(O)CC2)on1`, the activity change, negative = inhibition was 6.96% (inactive).
In the case of `COCc1cnc2n1CCN(C(=O)c1oc3ccccc3c1C)C2C` (stereo not drawn), the activity change, negative = inhibition was 1.32% (inactive).
`O=C(Oc1ccc(Cl)cc1)c1snnc1-c1ccccc1`: the activity change, negative = inhibition was -78% (active).
On to `COCCC(=O)N1CCN(CC2CC2)c2nc(C)ccc2C1`, for which the activity change, negative = inhibition is -15.5% (inactive).
Then `O=C(c1cn(-c2ccccc2)nn1)N(Cc1ccsc1)CC1CCCO1` (stereo not drawn), with 1.85% (inactive).
For the molecule `Cc1ccc(Cl)cc1NC(=O)CN1C(=O)CCc2cc(S(=O)(=O)N3CCCCC3)ccc21`, the activity change, negative = inhibition was 0.0244% (inactive).
In the case of `CN1Cc2ccccc2CC2(CCN(Cc3ccsc3)CC2)C1=O` it was 0.416% (inactive).
In the case of `COc1cccc(NC2COC3(CCN(S(=O)(=O)c4cccc(F)c4)CC3)C2)c1` (stereo not drawn) it was -1.19% (inactive); in that of `CNS(=O)(=O)c1ccc([C@@H]2C[C@H](NC(C)=O)C[C@H](CC(C)C)O2)cc1`, -22.6% (inactive).
Consider `Cc1oc(C(C)(C)C)cc1C(=O)Nc1ccc(SCc2cccc(Cl)c2F)cc1`, for which the activity change, negative = inhibition was -75.3% (active).
